# According to PubChem BioAssay:
# The source made the active and inactive calls. Unless noted, no rule for the calls is given here.
# Tests used:
# [1] = system: XIP peptide (Xip251-270) binding; assay: small-molecule binders of XIP peptide, primary screen, biochemical, small-molecule microarray, fluorescence 635/667 nm, 0.1 µg/mL protein (AID 1182); details: fluorescent protein binding, 635 nm, higher = more signal, called active from +8 up or from −8 down
# XIP peptide (Xip251-270) = assay: small-molecule binders of XIP peptide, primary screen, biochemical, small-molecule microarray, fluorescence 635/667 nm, 0.5 µg/mL protein (AID 1183); details: small-molecule microarray binding, fluorescence 635 nm; higher = more signal
# [2] = Plasmodium falciparum growth inhibition, primary screen, strain 3D7, DAPI fluorescence, 100 nL (AID 1184);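 also: parasites grown inside human red blood cells in medium with human serum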; details: P. falciparum 3D7 growth, 3 d, higher = more signal
# [3] = biological target: Homeobox protein Hox-A13 (Mus musculus) (UniProt Q62424); assay: inhibitors of HoxA13-DNA binding, primary screen, biochemical, fluorescence polarization, labeled oligonucleotide (AID 1185); details: 15 min, higher = more signal, called active from +8 up or from −8 down
# Chain of Homeobox protein Hox-A13 (Mus musculus) (Q62424 whole entry, looked up): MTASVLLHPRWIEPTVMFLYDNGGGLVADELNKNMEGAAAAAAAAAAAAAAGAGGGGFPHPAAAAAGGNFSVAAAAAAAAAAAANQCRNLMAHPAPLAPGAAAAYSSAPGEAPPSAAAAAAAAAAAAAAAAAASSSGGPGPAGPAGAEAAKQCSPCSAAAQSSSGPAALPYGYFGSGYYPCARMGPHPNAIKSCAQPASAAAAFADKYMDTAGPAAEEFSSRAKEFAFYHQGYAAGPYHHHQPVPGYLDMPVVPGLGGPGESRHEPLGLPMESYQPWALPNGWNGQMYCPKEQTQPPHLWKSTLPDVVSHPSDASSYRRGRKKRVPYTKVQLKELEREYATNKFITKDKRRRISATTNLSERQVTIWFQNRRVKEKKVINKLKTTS
# [4] = inhibitors of hydroxyurea-induced Chk1 phosphorylation, primary screen, imaging, HeLa, phospho-Chk1 antibody, percent positive cells (AID 1186); details: hydroxyurea-induced phospho-Chk1 immunofluorescence imaging, higher = more signal
# [5] = inhibitors of hydroxyurea-induced Chk1 phosphorylation, primary screen, imaging, HeLa, phospho-Chk1 nuclear intensity (AID 1187); details: hydroxyurea-induced phospho-Chk1 immunofluorescence imaging, higher = more signal
Structure (SMILES),composite z-score [1],composite z-score (XIP peptide (Xip251-270)),z-score [2],z-score [3],z-score [4],z-score [5]
Cc1ccc(C(C)CC(O)C2C=CC3C(=O)N(c4ccccc4)C(=O)C3N2Nc2ccc(C(C)C)cc2)o1 (stereo not given),0.195 (inactive),0.691,0.0472,-3.2 (inactive),0.527 (inactive),0.482 (inactive)
O=C1O[C@@H](c2ccccc2)[C@@H](c2ccccc2)N2[C@@H](c3ccccc3OCCO)[C@]3(C(=O)Nc4ccc(C#CC5=CCCCC5)cc43)[C@@H](C(=O)NC[C@H](O)c3ccccc3)[C@H]12,0.409 (inactive),0.0598,-1.7,1.62 (inactive),-0.336 (inactive),-0.415 (inactive)
COc1ccc(C(O)C2C=CC3C(=O)N(c4ccccc4)C(=O)C3N2Nc2ccc(C#N)cc2)c2ccccc12 (stereo not given),1.41 (inactive),0.728,-0.683,0.744 (inactive),-0.294 (inactive),-0.468 (inactive)
COC(=O)[C@@]1(Cc2ccc(F)cc2)[C@H]2c3cc(C(=O)N4CCCC4)n(CCc4c[nH]c5ccc(OC)cc45)c3C[C@H]2CN1C(=O)c1ccccc1,0.804 (inactive),0.727,-1.74,-3.53 (inactive),-0.371 (inactive),-0.199 (inactive)
COc1ccccc1CN1C(=O)c2ccccc2[C@](Cc2ccccc2I)(C(=O)NC(C)C)[C@@H]1c1ccc(CO)cc1,0.265 (inactive),0.585,-1.95,-3.59 (inactive),-0.316 (inactive),-0.471 (inactive)
CCOC(=O)C[C@H]1[C@H](OC(=O)c2ccccc2-c2ccccc2)[C@@H](NC(=O)CC(C)C)c2cc(OCCCO)ccc2N1C(=O)c1ccc2ccccc2n1,2.34 (inactive),0.0366,1.65,-3.94 (inactive),0.222 (inactive),-0.537 (inactive)
CCCCN1CC=CC23O[C@@H]4C=CCOC(=O)[C@@H]4[C@H]2C(=O)N(C(C)CO)[C@@H]3C1=O (stereo not given in full),-0.161 (inactive),-1.06,1,-5.05 (inactive),-0.525 (inactive),-0.392 (inactive)
C=CCC(OC(C)=O)[C@@H]1[C@@H](N(Cc2cc3ccccc3o2)C(=O)Cc2ccc(F)cc2)c2cc(OCCCO)ccc2N1C(=O)c1ccc2ccccc2n1 (stereo not given in full),-0.173 (inactive),-0.442,0.774,-1.55 (inactive),0.702 (inactive),0.636 (inactive)
CC(C)c1ccc(NN2C(C(O)c3ccco3)C=CC3C(=O)N(c4ccccc4)C(=O)C32)cc1 (stereo not given),0.938 (inactive),0.849,-0.107,-3.14 (inactive),-0.881 (inactive),-1.03 (inactive)
COCCCNC(=O)[C@]1(Cc2ccccc2CN=[N+]=[N-])N=C(c2ccc(OCCCO)cc2)O[C@@H]1c1ccccc1,0.0968 (inactive),0.598,-2.41,-6.44 (inactive),-0.401 (inactive),-0.24 (inactive)
COC(=O)[C@@]1(Cc2ccccc2)[C@H]2c3cc(C(=O)N4CCCC4)n(C[C@H](O)CO)c3C[C@H]2CN1C(=O)c1ccccc1,0.484 (inactive),-0.487,-1.02,-5.19 (inactive),0.905 (inactive),0.777 (inactive)
O=C1O[C@@H](c2ccccc2)[C@@H](c2ccccc2)N2[C@@H](c3ccc(O)cc3)[C@]3(C(=O)Nc4ccc(C#CCCO)cc43)[C@@H](C(=O)Nc3nc4ccccc4s3)[C@H]12,0.336 (inactive),0.732,0.204,-0.524 (inactive),0.151 (inactive),0.283 (inactive)
C=CCC(OC(C)=O)[C@@H]1[C@@H](N(Cc2cc3ccccc3o2)C(=O)c2ccc(C)cc2)c2cc(OCCCO)ccc2N1C(=O)Cc1ccc2ccccc2c1 (stereo not given in full),-0.303 (inactive),-0.419,-0.429,-1.45 (inactive),0.0151 (inactive),0.0749 (inactive)
C=CCOC(=O)[C@H]1[C@@H]2C(=O)O[C@@H](c3ccccc3)[C@@H](c3ccccc3)N2[C@@H](c2ccc(OCCOC(=O)[C@H]3C[C@H]4C(=O)N[C@@H](Cc5ccccc5)C(=O)N4[C@H]3c3ccc(O)cc3)cc2)[C@]12C(=O)Nc1ccc(I)cc12,0.451 (inactive),0.768,-1.62,1.21 (inactive),-0.688 (inactive),-0.476 (inactive)
CCOC(=O)C1=CC[C@@H](c2ccccc2)N(S(=O)(=O)c2ccc(C)cc2)C1,-0.4 (inactive),-0.654,-0.557,-2.76 (inactive),0.107 (inactive),-0.749 (inactive)
CN1C(=O)C2C=CC(C(O)C3CCCCC3)N(N3CCCCC3)C2C1=O (stereo not given),0.269 (inactive),0.803,-0.151,-3.82 (inactive),0.796 (inactive),0.332 (inactive)
CC(=O)N1Cc2ccccc2C[C@]2(N=C(c3ccc(OCCCO)cc3)O[C@@H]2c2ccccc2)C1=O,1.84 (inactive),0.836,-1.42,-4.24 (inactive),-0.151 (inactive),-0.0442 (inactive)
COc1ccc(C(O)C2C=CC3C(=O)N(c4ccccc4)C(=O)C3N2Nc2ccccc2)cc1OCc1ccccc1 (stereo not given),0.0123 (inactive),0.713,-0.0742,-1.8 (inactive),0.302 (inactive),-0.156 (inactive)

Structure (SMILES),composite z-score [1],composite z-score (XIP peptide (Xip251-270)),z-score [2],z-score [3],z-score [4],z-score [5]
CN(C)CCCNC(=O)[C@@H]1c2ccccc2C(=O)N(Cc2ccc(OC(F)(F)F)cc2)[C@H]1c1ccc(CO)cc1,0.323 (inactive),0.721,-1.9,-3.41 (inactive),-0.234 (inactive),-0.296 (inactive)
CC=CC(O)C1C=CC2C(=O)N(c3ccccc3)C(=O)C2N1Nc1ccccc1 (stereo not given),0.228 (inactive),0.813,-0.0445,-4.14 (inactive),0.0716 (inactive),-0.167 (inactive)
CC1CC/C=C\[C@H]2OC34C=CCN(CCN5CCOCC5)C(=O)[C@H]3N(CCO)C(=O)[C@@H]4C2C(=O)O1 (stereo not given in full),0.467 (inactive),0.829,0.055,-5.81 (inactive),0.0898 (inactive),0.139 (inactive)
CN1C(=O)[C@@]2(CCS(=O)(=O)c3ccccc3)N=C(c3ccc(OCCCO)cc3)O[C@H]2c2ccccc21,0.489 (inactive),0.182,-2.07,-6.19 (inactive),-0.262 (inactive),0.146 (inactive)
CCOc1cc(C(O)C2C=CC3C(=O)N(C)C(=O)C3N2N2CCCCC2)ccc1O (stereo not given),0.169 (inactive),0.333,-0.144,-5.25 (inactive),-0.595 (inactive),-0.839 (inactive)
NCCCCCCNC(=O)[C@H]1C[C@H]2C(=O)N[C@@H](Cc3ccccc3)C(=O)N2[C@H]1c1ccc(O)cc1,-0.342 (inactive),0.623,0.171,-3.5 (inactive),-0.174 (inactive),0.592 (inactive)
O=C1NCC(=O)N2[C@@H]1C[C@@H](C(=O)O)[C@H]2c1ccc(O)cc1,1.26 (inactive),0.665,0.489,-1.91 (inactive),0.0155 (inactive),0.0565 (inactive)
CC(=O)n1cc(C(O)C2C=CC3C(=O)N(c4ccccc4)C(=O)C3N2Nc2ccccc2)c2ccccc21 (stereo not given),0.853 (inactive),-0.515,-0.4,-3.42 (inactive),0.863 (inactive),0.355 (inactive)
C=CCNC(=O)[C@@H]1[C@H]2C(=O)O[C@H](c3ccccc3)[C@H](c3ccccc3)N2[C@H](c2ccc(OCCO)cc2)[C@@]12C(=O)N(C(=O)OCCOC)c1ccc(C#CC3=CCCCC3)cc12,0.0094 (inactive),0.659,-2.19,0.713 (inactive),0.201 (inactive),0.474 (inactive)
CCCCC(CC)C(O)C1C=CC2C(=O)N(c3ccccc3)C(=O)C2N1Nc1ccc([N+](=O)[O-])cc1 (stereo not given),0.389 (inactive),0.624,0.0352,-3.6 (inactive),0.332 (inactive),-0.383 (inactive)
O=C1O[C@H](c2ccccc2)[C@H](c2ccccc2)N2[C@H]1[C@@H](C(=O)O)[C@]1(C(=O)Nc3ccccc31)[C@H]2c1ccc(O)cc1,0.624 (inactive),0.212,-0.0758,-5.84 (inactive),0.0422 (inactive),-0.426 (inactive)
COc1ccc([Si](C)(C)[C@H]2[C@H](CCn3cc([C@H](O)c4ccccc4)nn3)O[C@@]3(C(=O)N(Cc4ccc(N5CCC5=O)cc4)c4ccccc43)[C@@H]2C)cc1,0.588 (inactive),0.576,-1.87,-2.79 (inactive),-0.162 (inactive),-0.628 (inactive)
COc1cc(CO)cc(I)c1O[C@H]1C=C(C(=O)NCCO)C[C@@H](NCc2ccccc2F)[C@@H]1O,-0.346 (inactive),0.481,-2.98,-7.62 (inactive),-0.24 (inactive),0.959 (inactive)
CC(C)C(=C=CC[C@@H](O)c1ccccc1OCCO)C[C@@H](O)COCc1ccccc1,0.493 (inactive),0.401,-1.47,-4.7 (inactive),-0.476 (inactive),1.12 (inactive)
O=C(CS)NCCCCCCNC(=O)[C@@H]1C[C@@H]2C(=O)N3CCC[C@H]3C(=O)N2[C@@H]1c1cccc(OCCO)c1,1.97 (inactive),0.864,0.0153,-3.25 (inactive),-1.31 (inactive),-0.971 (inactive)
C=CCN1C(=O)[C@@]2(O[C@@H](CCn3cc([C@H](O)c4ccccc4)nn3)[C@H]([Si](C)(C)c3ccc(OC)cc3)[C@H]2C)c2ccccc21,-0.0466 (inactive),0.857,-0.99,-5.69 (inactive),-0.763 (inactive),-1.51 (inactive)
C[n+]1ccc(CCCO)cc1,0.955 (inactive),1.02,-1.21,-2.17 (inactive),-0.0124 (inactive),0.102 (inactive)
